Reference: the supplement of paper PMC13380429

Tested on: Vero E6 infected with SARS-CoV-2
Assay: inhibition of SARS-CoV-2 cytopathic effect; higher = more antiviral protection, active = above 15
Settings: 48 h

Measured: inhibition of SARS-CoV-2 cytopathic effect

O=C(Nc1ccccc1)N[C@H]1C[C@H](C(=O)O)Nc2cc(Cl)cc(Cl)c21
inactive: 1 nM -0.64% | 8.33 nM -2.48% | 100 nM 0.61% | 833.33 nM -0.05% | 10000 nM 0.62%

Cc1c2oc3c(C)ccc(C(=O)N[C@@H]4C(=O)N[C@@H](C(C)C)C(=O)N5CCC[C@H]5C(=O)N(C)CC(=O)N(C)[C@@H](C(C)C)C(=O)O[C@@H]4C)c3nc-2c(C(=O)N[C@@H]2C(=O)N[C@@H](C(C)C)C(=O)N3CCC[C@H]3C(=O)N(C)CC(=O)N(C)[C@@H](C(C)C)C(=O)O[C@@H]2C)c(N)c1=O [actinomycin-d]
inactive: 1 nM -0.33% | 8.33 nM 1.99% | 100 nM 0.83% | 833.33 nM -8.47% | 10000 nM -14.8%

CCOC(=O)c1c(O)nc2cccc3c2c1-c1ccccc1C3=O
inactive: 1 nM 0.21% | 8.33 nM 0.57% | 100 nM 5.31% | 833.33 nM 4.72% | 10000 nM 4.09%

CC(C)C(=O)c1c(C(C)C)nn2ccccc12 [ibudilast]
inactive: 1 nM 2.15% | 8.33 nM 6.68% | 100 nM 5.43% | 833.33 nM 7.59% | 10000 nM 2.39%

N=C(NCc1ccc(Cl)cc1)SCCCc1c[nH]cn1 [clobenpropit]
inactive: 1 nM 1.58% | 8.33 nM 1.91% | 100 nM 1.78% | 833.33 nM 1.78% | 10000 nM 0.31%

COc1cc(NC(=O)c2ccc(-c3ccc(Cl)cc3)o2)cc(OC)c1
inactive: 1 nM 1.92% | 8.33 nM 0.3% | 100 nM 0.76% | 833.33 nM 0.19% | 10000 nM 0.71%

CCCC(O)C(CC)CO (stereo not given) [2-ethyl-1,3-hexanediol]
inactive: 1 nM 4.92% | 8.33 nM 0.49% | 100 nM 1.14% | 833.33 nM 0.52% | 10000 nM 0.65%

CC1(C)CCC(C)(C)c2cc(C3(c4ccc(C(=O)O)cc4)OCCO3)ccc21
inactive: 1 nM -2.44% | 8.33 nM -2.21% | 100 nM 1% | 833.33 nM -0.7% | 10000 nM -1.37%

CCN(CC)CCCCNc1ncc2cc(-c3c(Cl)cccc3Cl)c(NC(=O)NC(C)(C)C)nc2n1
inactive: 1 nM -1.36% | 8.33 nM -1.31% | 100 nM 2.1% | 833.33 nM -1.78% | 10000 nM 13.4%

CCC[S+]([O-])c1ccc2[nH]c(NC(=O)OC)nc2c1 (stereo not given) [albendazole-oxide]
inactive: 1 nM 3.02% | 8.33 nM 2.02% | 100 nM 0.87% | 833.33 nM 1.7% | 10000 nM 0.07%

Clc1ccc2c(NCCNc3ccnc4cc(Cl)ccc34)ccnc2c1
inactive: 1 nM -2.64% | 8.33 nM 0.71% | 100 nM 5.21% | 833.33 nM 0.16% | 10000 nM 0%

C[C@H]1[C@H](OC(=O)CCC(=O)O)O[C@@H]2O[C@@]3(C)CC[C@H]4[C@H](C)CC[C@@H]1[C@@]24OO3 [artesunate]
inactive: 1 nM -1.31% | 8.33 nM -0.87% | 100 nM 1.57% | 833.33 nM -1.37% | 10000 nM -11.7%

CCc1cc2c(s1)-n1c(C)nnc1CN=C2c1ccccc1Cl [etizolam]
inactive: 1 nM 2.37% | 8.33 nM 2.54% | 100 nM -2.3% | 833.33 nM 3.16% | 10000 nM 2.75%

FC(F)(F)c1ccc(CNc2ccc(Cc3c[nH]c4ncccc34)cn2)cc1
inactive: 1 nM 3.02% | 8.33 nM 0.15% | 100 nM 0.15% | 833.33 nM -0.39% | 10000 nM -1.01%

C=C1CC[C@H](O)C/C1=C/C=C1\CCC[C@]2(C)[C@@H]([C@H](C)CCCC(C)C)CC[C@@H]12 [cholecalciferol]
inactive: 1 nM -2.37% | 8.33 nM -2.07% | 100 nM -1.56% | 833.33 nM -2.03% | 10000 nM 0.91%

CNC(=O)c1ccc2c(c1)S(=O)(=O)c1ccccc1C2=O
inactive: 1 nM 0.15% | 8.33 nM 0.66% | 100 nM 1.63% | 833.33 nM -1.32% | 10000 nM -0.42%

COCc1nnc(N2CC(Oc3ccc(F)cc3Cl)C2)n1-c1ccc(OC)nc1
inactive: 1 nM -1.23% | 8.33 nM -3.96% | 100 nM -0.12% | 833.33 nM -1.42% | 10000 nM -1.43%

Nc1nc(Cl)nc2c1ncn2[C@@H]1O[C@H](CO)[C@@H](O)[C@H]1O [2-chloroadenosine]
inactive: 1 nM 1.66% | 8.33 nM 0.54% | 100 nM -0.34% | 833.33 nM -0.32% | 10000 nM -2.2%

N#Cc1ccc(N2N=C3c4ccc(C(=O)O)cc4CC[C@@H]3[C@@H]2C2CCCC2)cc1Cl
active: 8.33 nM 18% | 100 nM 18.3%
inactive: 1 nM 7.07% | 833.33 nM 4.59% | 10000 nM 10.2%

CCN(Cc1ccncc1)C(=O)C(CO)c1ccccc1 (stereo not given) [tropicamide]
inactive: 1 nM 2.76% | 8.33 nM 4.91% | 100 nM 3.33% | 833.33 nM 3.81% | 10000 nM -2.47%

CN1CCc2c(c3ccccc3n2Cc2ccc(C(=O)NO)cc2)C1 [tubastatin-A]
inactive: 1 nM -0.32% | 8.33 nM 0.16% | 100 nM 1.09% | 833.33 nM -1.27% | 10000 nM -6.46%

CCCn1c(=O)[nH]c(=O)c2nc[nH]c21 [enprofylline]
inactive: 1 nM 0.79% | 8.33 nM 0.93% | 100 nM 1.89% | 833.33 nM 1.3% | 10000 nM 4.03%

Oc1ccc(OCc2ccccc2)cc1 [monobenzone]
inactive: 1 nM -1.3% | 8.33 nM -1.35% | 100 nM -0.07% | 833.33 nM -0.61% | 10000 nM -2.93%

O=C1CCc2ccc(OCCCCN3CCN(c4cccc(Cl)c4Cl)CC3)cc2N1 [aripiprazole]
inactive: 1 nM 5.18% | 8.33 nM -2.79% | 100 nM 1.15% | 833.33 nM -1.05% | 10000 nM -5.25%

O=C(Nc1cnccc1Cl)N1CCN(Cc2ccc3c(c2)OC(F)(F)O3)CC1
inactive: 1 nM 1.58% | 8.33 nM -1.35% | 100 nM 1.93% | 833.33 nM 0.76% | 10000 nM 0.7%

Cc1c(N)nc([C@H](CC(N)=O)NC[C@H](N)C(N)=O)nc1C(=O)N[C@H](C(=O)N[C@H](C)[C@@H](O)[C@H](C)C(=O)N[C@H](C(=O)NCCc1nc(-c2nc(C(=O)NCCCNCCCCN)cs2)cs1)[C@@H](C)O)[C@@H](O[C@@H]1O[C@@H](CO)[C@@H](O)[C@H](O)[C@@H]1O[C@@H]1O[C@H](CO)[C@@H](O)[C@H](OC(N)=O)[C@@H]1O)c1cnc[nH]1 [bleomycetin]
inactive: 1 nM 5.02% | 8.33 nM -0.49% | 100 nM -7.1% | 833.33 nM -8.93% | 10000 nM -22.7%

COCc1c(-c2ccc(NC(=O)Nc3cc(C(F)(F)F)ccc3F)c(F)c2)c2c(N)ncnn2c1CN1CCOCC1
inactive: 1 nM -1.56% | 8.33 nM -1.94% | 100 nM -2.74% | 833.33 nM -0.39% | 10000 nM -0.16%

NCCC(Oc1ccc(C(F)(F)F)cc1)c1ccccc1 (stereo not given) [norfluoxetine]
inactive: 1 nM 1.01% | 8.33 nM 2.75% | 100 nM 1.92% | 833.33 nM -0.09% | 10000 nM -5.55%

O=C(O)/C=C/c1ccc(O)cc1 [naringeninic-acid]
inactive: 1 nM 1.32% | 8.33 nM -1.82% | 100 nM -12% | 833.33 nM -0.34% | 10000 nM -0.09%

Cc1cccc(Oc2cnc(=O)[nH]c2)c1 [tolimidone]
inactive: 1 nM -0.32% | 8.33 nM -2.84% | 100 nM -2.12% | 833.33 nM -13.1% | 10000 nM 0.88%

CC(C)NC[C@@H](O)c1ccc(O)c(O)c1 (racemic) [isoprenaline]
inactive: 1 nM 1.39% | 8.33 nM -0.18% | 100 nM -0.08% | 833.33 nM 0.77% | 10000 nM -2.47%

CC(C)(Sc1ccc(CCN(CCCCC2CCCCC2)C(=O)NC2CCCCC2)cc1)C(=O)O
inactive: 1 nM -11.4% | 8.33 nM -10% | 100 nM -5.76% | 833.33 nM -3.65% | 10000 nM -8.5%

Cc1ncc(NC(=O)c2ccc(CN3CCN(C)CC3)c(C(F)(F)F)c2)cc1Nc1nccc(-c2cccnc2)n1 [flumatinib]
inactive: 1 nM 2.56% | 8.33 nM -0.34% | 100 nM 1.46% | 833.33 nM 3.69%
active: 10000 nM 66.1%

Cn1c(=O)n(-c2ccc(C(C)(C)C#N)cc2)c2c3cc(-c4cnc5ccccc5c4)ccc3ncc21
inactive: 1 nM 1.43% | 8.33 nM -0.22% | 100 nM 0.93% | 833.33 nM -5.08% | 10000 nM -5.4%

O=C1C=Cc2cc(Br)ccc2C1=O [bonaphthone]
inactive: 1 nM -0.83% | 8.33 nM 0.78% | 100 nM -2.18% | 833.33 nM -1.56% | 10000 nM -2.53%

N[C@@H](C[C@@H](F)C(=O)O)C(=O)O
inactive: 1 nM 0.4% | 8.33 nM 1.43% | 100 nM 2.09% | 833.33 nM -2.92% | 10000 nM -1.49%

Nc1nc(=O)c2nc(CNc3ccc(C(=O)N[C@@H](CCC(=O)O)C(=O)O)cc3)cnc2[nH]1 [folic-acid]
inactive: 1 nM -1.27% | 8.33 nM 1.24% | 100 nM 0.24% | 833.33 nM 1.38% | 10000 nM -0.44%

CCOC(=O)[C@@H](N)Cc1ccc(O)c(O)c1 [etilevodopa]
inactive: 1 nM 3.02% | 8.33 nM 1.51% | 100 nM 2.32% | 833.33 nM 0.72% | 10000 nM 0.9%
